High-throughput results from PubChem.
HCMV antiviral: inhibitors of human cytomegalovirus. AID 1259415. HFF cells, HCMV-luciferase reporter, 72 h; stronger effect = lower value. activity change, negative = inhibition, % at 57.5 µM. 4.5% of 410,000 active; in the data active = activity change below about -60%; inconclusive = no clear call, values can overlap the other calls; inactive = above about -39%; note: % is set by controls: 0 for no effect and ±100 for the full control effect
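HFF cells seeded 16 h at 37C, treated with compounds, infected with luciferase-reporter HCMV at MOI 1 PFU/cell; luciferase read at 72 h post infection, normalized to buffer-only and Salinomycin controls.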
HCV inhibitor: inhibitors of hepatitis C virus infection | Huh7.5.1 HCVcc-Cre infection, luciferase reporter, 44 h | Potency, µM (series often up to 41.8 µM), for inactives: at the top dose activity change, negative = inhibition, usual class: inhibitors | 3.4% of 340,000 active; note: potency is the fitted concentration of half-maximal effect; % is set by controls: 0 for no effect and ±100 for the full control effect
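Seed cells (1,000/well) for 4 h; treat with compound and infect with HCVcc-Cre, moi about 0.5. Incubate 44 h, then detect luciferase activity.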
Pf growth 96h: P. falciparum growth inhibition at 96 hour, primary screen for plastid delayed-death inhibitors. P. falciparum luciferase reporter growth, 96 h. Potency, µM (doses to about 28.7 µM), without a hit: top-dose activity change, negative = inhibition, usual class: inhibitors. 6.9% of 320,000 active. AID 504834; note: potency is the fitted concentration of half-maximal effect; % is set by controls: 0 for no effect and ±100 for the full control effect
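Cell-based qHTS: luciferase-tagged P. falciparum in erythrocytes (2% hematocrit, 0.05% parasitemia final) incubated with compounds for 96 hours, 37 C, 5% CO2; luciferase detection reagent then added and luminescence measured.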
Pf growth 48h: inhibits P. falciparum growth in the first generation, 48 h; P. falciparum luciferase growth in erythrocytes, 48 h; Potency, µM (titrated, usually from 28.7 µM), for inactives: at the highest dose activity change, negative = inhibition, usual class: inhibitors; 5.9% of 310,000 active; AID 504832; note: potency is the fitted concentration of half-maximal effect; % is set by controls: 0 for no effect and ±100 for the full control effect
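Parasite viability was followed by luminescence of a genomically integrated firefly luciferase. Cultures held 0.1% parasitemia at 2% hematocrit (final), incubated under 5% CO2 at 37 C.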
Shiga toxin inh: blocks Shiga toxin action in Vero cells; inhibition, % at 38.7 µM; 9.2% of 290,000 active; Vero cells, Shiga toxin protein synthesis inhibition reporter; in the data active = inhibition mostly above about 28%, no sharp cut-off; inactive = mostly below about 43%; note: 0% is about no effect
CHX counter: counter-screen hit for Shiga toxin inhibitors, cycloheximide | cell reporter, cycloheximide protein synthesis inhibition counterscreen | max response, % | 12% of 300,000 active; in the data active = max response mostly above about 13%, no sharp cut-off; inactive = mostly below about 14%; note: read at 38.3 µM for the half of the compounds with a filed dose; 0% is about no effect
* marks the source's active call; other numbers are inactive results; u = inconclusive; x = no result shown; + = active, no number; [ ] = dose if it differs, or a comment. In the library only some 21% were active in any assay of this set; here they are far more common. Unless noted, calls come from the whole dose curve; as a rule, active = well fitted inhibition curve with a large enough effect; inconclusive = small, poorly fitted or top-dose-only effect, or another doubt; inactive = no such curve, though single readings can be large or run the other way.

SMILES	HCMV antiviral	HCV inhibitor	Pf growth 96h	Pf growth 48h	Shiga toxin inh	CHX counter
COc1ccc(N=Cc2nc(-c3ccccc3)oc2OC(=O)c2ccccc2)cc1	1.1	3.0%	242.8%	139.9%	66.7*	59.3*
CCN1CCN(C(=O)c2ccc(OCC(=O)Nc3ccc(F)cc3)c(OC)c2)CC1	-25.6	6.7%	-18.1%	-22.1%	-11.3	6.4
CCc1noc(C)c1C(=O)N1CCN(S(=O)(=O)c2ccc(Br)cc2Cl)CC1	-29.2	-23.5%	u	u	x	x
N#CCC(=O)Nc1nc(-c2ccc3c(c2)OCCO3)cs1	-8.2	-1.6%	10.4µM*	22.8%	55.7*	32.2*
[O-][n+]1onc2c1CCc1c-2nc(-c2ccccc2)n1OCc1ccccc1	-16.0	14.3%	-10.6%	0.6%	-7.6	-2.5
CC(=O)c1ccc(N2CCN(C(=O)c3cc4cc5cc(C)ccc5nc4s3)CC2)cc1	3.5	x	x	x	x	x
C=CCN(c1ccccc1Cl)S(=O)(=O)c1cccc(C(=O)OCC(=O)N(C)C2CCS(=O)(=O)C2)c1 (stereo unspecified)	-30.6	3.55µM*	-7.1%[5.75 µM]	-29.8%	-6.4	-9.6
Cc1cc2nnc(SCC(=O)Nc3cc(S(=O)(=O)N4CCOCC4)ccc3Cl)n2c2ccccc12	u	u	7.38µM*	5.22µM*	-6.7	-1.0
COc1cccc(-n2nnc3c(=O)n(Cc4ccccc4F)cnc32)c1	24.8	u	-12.8%	22.6%	-11.5	-1.2
Cc1nc2cc(Cl)c(Cl)cc2nc1C	-21.6	-3.5%	x	65.1%	+	48.3*
CCOc1cc(C)c(S(=O)(=O)Nc2ccc(F)cc2)cc1C	-62.1*	u	u	x	-20.8	-3.3
Cn1cc(C(=O)NC2CCCCC2)c(=O)c2cc(S(=O)(=O)N3CCCC3)ccc21	-26.2	2.9%	8.28µM*	-21.8%	-11.7	-1.7
COc1ccc(OC)c(CCNC(=O)c2cc3c(=O)n(C)c4ccccc4c3n2C)c1	-105.1*	x	x	x	x	x
CCCCCCC(c1c(C)n(C)n(-c2ccccc2)c1=O)c1c(C)n(C)n(-c2ccccc2)c1=O	15.7	u	6.8%	13.1µM*	-7.4	-3.0
CC(Oc1ccc(Cl)cc1Cl)c1ccnc2nc(N3CCOCC3)nn12 (stereo unspecified)	-77.4*	-22.7%	-18.4%	-27.8%	-6.5	-3.9
Cc1ccc(C)c(NC(=S)N2CCC(NC(=O)C3CCCCC3)CC2)c1	-29.9	-7.2%	u	-4.4%	27.5	-5.7
CCOC(=O)c1c[nH]c2ccc3ccccc3c2c1=O	24.6	-7.4%	4.65µM*	u	19.5	1.1
Nc1c(SCCC(=O)O)ccc2c1C(=O)c1ccccc1C2=O	-5.9	6.5%	50.2%	11.0%	36.5	21.4*
CN(Cc1ccccc1)C(=O)c1ccc(NC(=O)Cc2cccc(NC(=O)C3CCCN(C(=O)C4CCCC4)C3)c2)cc1 (stereo unspecified)	-5.5	14.0%	-25.9%	11.7µM*	x	x
Cc1ccccc1OCC(=O)Nc1ccc(S(=O)(=O)N(Cc2ccccc2)c2ccccc2)cc1	2.3	x	x	x	x	x
CCc1ccc(S(=O)(=O)c2cn(CC)c3cc(N4CCCCC4)c(F)cc3c2=O)cc1	10.1	x	x	x	x	x
COc1cccc(NC(=O)CN(C)C(=O)c2cc(-c3ccccc3)nn2-c2ccccc2)c1	-25.7	-23.3%	x	x	x	x
O=C(/C=C/c1cccc([N+](=O)[O-])c1)NC(=S)Nc1cccc(NC(=O)c2ccccc2Cl)c1	-74.3*	-23.3%	2.8%	13.1µM*	-15.7	-5.1
COc1ccc(C(=O)NC(CCSC)C(=O)NCc2nnc3ccccn23)cc1 (stereo unspecified)	-18.8	3.0%	20.9%	31.1%	x	x
Cc1onc(-c2ccccc2)c1C(=O)NC(=S)NNC(=O)c1ccncc1	4.2	u	10.4µM*	u	-4.5	-3.4
CC1CN(S(=O)(=O)c2cccc(C(=O)NCC3COc4ccccc4O3)c2)CC(C)O1 (stereo unspecified)	-9.0	u	u	u	x	x
Fc1cccc(Cl)c1Cn1nnc(-c2ccc3c(c2)OCO3)n1	74.1	-16.0%	x	104.3%	145.9*	62.1*
